Experimental data published in PMC7862700, “An all-to-all approach to the identification of sequence-specific readers for epigenetic DNA modifications on cytosine”.

Assays:
Experiment in all cases: DAPPL (digital affinity profiling via proximity ligation, sequencing); 10 mM Tris-HCl pH 7.5, 50 mM NaCl, 1 mM DTT, 4% glycerol, room temperature, 30 min; GST-TFs on glutathione beads, 16-mer random dsDNA library, 0.1% formaldehyde crosslink after washing; high values mean tight binding
FEV = molecular target: T1, FEV (Homo sapiens, UniProt Q99581 1-238); details: protein: recombinant; tags: N-terminal GST; dsDNA, one strand shown
T1 sequence: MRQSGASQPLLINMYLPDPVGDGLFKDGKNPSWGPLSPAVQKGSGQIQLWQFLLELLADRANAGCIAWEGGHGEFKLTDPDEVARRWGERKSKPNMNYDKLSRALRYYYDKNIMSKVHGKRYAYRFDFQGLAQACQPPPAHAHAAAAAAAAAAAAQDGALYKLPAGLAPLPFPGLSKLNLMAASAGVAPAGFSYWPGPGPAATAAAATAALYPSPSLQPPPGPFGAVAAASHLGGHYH
How it was run: (§1)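 Human transcription factors fused to GST were expressed in yeast, captured on glutathione beads, given DNA barcodes and pooled with a GST-only negative control. Pools were incubated with 200 nmole of a 16-mer random double-stranded DNA library in Tris/NaCl/DTT/glycerol buffer at room temperature for 30 min. They were then washed, crosslinked with 0.1% formaldehyde, proximity-ligated (BsaI/T4 ligase, 1 h, 37 °C), PCR-amplified and sequenced on an Illumina NextSeq500. Binding signal is each 6-mer's read frequency for a factor divided by its frequency for the GST control.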

ETV5 = ETV5 (Homo sapiens, UniProt P41161 1-510); details: protein: recombinant; tags: N-terminal GST; dsDNA, one strand shown
How it was run: as §1

HSF1 = HSF1 (Homo sapiens, UniProt Q00613 1-529); details: protein: recombinant; tags: N-terminal GST; chain copies: 3; dsDNA, one strand shown
How it was run: as §1

SPIC = molecular target: T2, SPIC (Homo sapiens, UniProt Q8N5J4 1-248); details: protein: recombinant; tags: N-terminal GST; dsDNA, one strand shown
T2 sequence: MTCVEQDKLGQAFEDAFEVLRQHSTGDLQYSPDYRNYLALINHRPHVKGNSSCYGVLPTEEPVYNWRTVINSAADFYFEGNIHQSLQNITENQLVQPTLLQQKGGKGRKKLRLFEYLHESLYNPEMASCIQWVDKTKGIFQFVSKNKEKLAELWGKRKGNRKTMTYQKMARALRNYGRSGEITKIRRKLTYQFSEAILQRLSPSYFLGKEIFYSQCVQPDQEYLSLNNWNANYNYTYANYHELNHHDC
How it was run: as §1

ELF4 = ELF4 (Homo sapiens, UniProt Q99607 1-663); details: protein: recombinant; tags: N-terminal GST; dsDNA, one strand shown
How it was run: as §1

ELK4 = molecular target: T3, ELK4 (Homo sapiens, UniProt P28324-2 1-405); details: protein: recombinant; tags: N-terminal GST; dsDNA, one strand shown
T3 sequence: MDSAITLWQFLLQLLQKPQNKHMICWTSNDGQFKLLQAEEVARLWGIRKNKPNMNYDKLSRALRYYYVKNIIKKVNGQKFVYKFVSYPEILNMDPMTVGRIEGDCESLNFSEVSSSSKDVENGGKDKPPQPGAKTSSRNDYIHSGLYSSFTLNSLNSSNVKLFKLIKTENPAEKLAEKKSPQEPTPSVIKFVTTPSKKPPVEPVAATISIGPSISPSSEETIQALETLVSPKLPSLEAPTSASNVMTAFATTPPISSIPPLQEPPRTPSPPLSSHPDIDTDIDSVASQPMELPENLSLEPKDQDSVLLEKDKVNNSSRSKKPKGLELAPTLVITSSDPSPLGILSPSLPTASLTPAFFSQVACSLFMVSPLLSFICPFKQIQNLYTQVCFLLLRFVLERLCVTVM
How it was run: as §1

ETV2 = molecular target: T4, ETV2 (Homo sapiens, UniProt O00321 1-342); details: protein: recombinant; tags: N-terminal GST; dsDNA, one strand shown
T4 sequence: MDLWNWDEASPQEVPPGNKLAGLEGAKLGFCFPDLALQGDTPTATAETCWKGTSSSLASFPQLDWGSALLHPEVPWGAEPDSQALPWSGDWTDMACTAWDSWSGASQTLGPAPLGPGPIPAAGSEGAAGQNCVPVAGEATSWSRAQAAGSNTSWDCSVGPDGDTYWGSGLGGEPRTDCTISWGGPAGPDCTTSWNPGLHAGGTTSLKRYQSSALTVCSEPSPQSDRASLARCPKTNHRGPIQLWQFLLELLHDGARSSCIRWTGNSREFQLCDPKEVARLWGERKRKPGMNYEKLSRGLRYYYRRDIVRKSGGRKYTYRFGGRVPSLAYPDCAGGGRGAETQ
How it was run: as §1

ELF3 = molecular target: T5, ELF3 (Homo sapiens, UniProt P78545 1-371); details: protein: recombinant; tags: N-terminal GST; dsDNA, one strand shown
T5 sequence: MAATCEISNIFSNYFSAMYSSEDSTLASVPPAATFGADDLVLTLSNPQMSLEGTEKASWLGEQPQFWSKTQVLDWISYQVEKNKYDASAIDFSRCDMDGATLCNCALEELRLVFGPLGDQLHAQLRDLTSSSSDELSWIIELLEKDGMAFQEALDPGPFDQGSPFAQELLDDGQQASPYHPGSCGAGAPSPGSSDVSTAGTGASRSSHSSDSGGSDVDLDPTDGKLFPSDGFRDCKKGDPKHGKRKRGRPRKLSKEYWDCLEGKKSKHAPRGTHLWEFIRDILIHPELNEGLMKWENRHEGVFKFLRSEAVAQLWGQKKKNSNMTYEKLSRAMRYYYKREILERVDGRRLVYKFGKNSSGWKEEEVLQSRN
How it was run: as §1

CRX = CRX (Homo sapiens, UniProt O43186 1-299); details: protein: recombinant; tags: N-terminal GST; dsDNA, one strand shown
How it was run: as §1

ETV1 = ETV1 (Homo sapiens, UniProt P50549 1-477); details: protein: recombinant; tags: N-terminal GST; dsDNA, one strand shown
How it was run: as §1

ERF = molecular target: T6, ERF (Homo sapiens, UniProt P50548 1-548); details: protein: recombinant; tags: N-terminal GST; dsDNA, one strand shown
T6 sequence: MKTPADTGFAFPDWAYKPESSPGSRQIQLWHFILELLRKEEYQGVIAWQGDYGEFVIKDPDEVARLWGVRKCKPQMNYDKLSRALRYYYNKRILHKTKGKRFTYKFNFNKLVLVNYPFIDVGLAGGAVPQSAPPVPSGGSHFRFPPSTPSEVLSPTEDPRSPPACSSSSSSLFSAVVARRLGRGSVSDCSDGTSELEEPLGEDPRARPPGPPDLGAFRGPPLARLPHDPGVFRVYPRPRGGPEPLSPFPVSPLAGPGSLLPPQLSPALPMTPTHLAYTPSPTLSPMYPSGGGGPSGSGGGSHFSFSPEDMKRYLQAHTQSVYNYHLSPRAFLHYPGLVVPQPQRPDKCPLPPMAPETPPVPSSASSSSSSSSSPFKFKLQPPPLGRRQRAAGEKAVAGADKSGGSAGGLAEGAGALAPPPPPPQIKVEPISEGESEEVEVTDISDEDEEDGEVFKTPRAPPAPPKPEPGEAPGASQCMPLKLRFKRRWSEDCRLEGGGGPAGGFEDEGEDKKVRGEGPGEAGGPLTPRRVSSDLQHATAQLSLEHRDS
How it was run: as §1

ETV3L = molecular target: T7, ETV3L (Homo sapiens, UniProt Q6ZN32 1-361); details: protein: recombinant; tags: N-terminal GST; dsDNA, one strand shown
T7 sequence: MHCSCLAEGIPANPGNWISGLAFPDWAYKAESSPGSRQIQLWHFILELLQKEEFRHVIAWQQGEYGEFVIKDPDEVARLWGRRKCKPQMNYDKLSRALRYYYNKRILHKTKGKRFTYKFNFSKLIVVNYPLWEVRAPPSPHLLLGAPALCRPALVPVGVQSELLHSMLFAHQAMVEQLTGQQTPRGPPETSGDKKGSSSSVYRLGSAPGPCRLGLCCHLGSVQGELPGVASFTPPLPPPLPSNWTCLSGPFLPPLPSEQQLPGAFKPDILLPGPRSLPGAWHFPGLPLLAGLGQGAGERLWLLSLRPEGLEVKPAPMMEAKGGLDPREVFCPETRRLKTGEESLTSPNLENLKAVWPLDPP
How it was run: as §1

ETS2 = molecular target: T8, ETS2 (Homo sapiens, UniProt P15036 1-469); details: protein: recombinant; tags: N-terminal GST; dsDNA, one strand shown
T8 sequence: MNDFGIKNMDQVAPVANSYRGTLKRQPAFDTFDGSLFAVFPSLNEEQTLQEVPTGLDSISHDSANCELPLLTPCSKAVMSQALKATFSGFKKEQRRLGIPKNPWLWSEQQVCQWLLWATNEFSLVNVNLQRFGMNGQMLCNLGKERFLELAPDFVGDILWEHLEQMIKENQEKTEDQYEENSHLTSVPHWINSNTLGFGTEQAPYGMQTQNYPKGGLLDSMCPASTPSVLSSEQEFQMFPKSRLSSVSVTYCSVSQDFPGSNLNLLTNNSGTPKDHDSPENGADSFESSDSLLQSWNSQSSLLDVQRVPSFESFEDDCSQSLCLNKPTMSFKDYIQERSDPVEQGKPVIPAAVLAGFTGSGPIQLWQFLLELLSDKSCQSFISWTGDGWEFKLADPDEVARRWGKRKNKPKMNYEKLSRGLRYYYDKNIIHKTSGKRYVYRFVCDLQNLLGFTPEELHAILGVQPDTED
How it was run: as §1

SPDEF = molecular target: T9, SPDEF (Homo sapiens, UniProt O95238 1-335); details: protein: recombinant; tags: N-terminal GST; dsDNA, one strand shown
T9 sequence: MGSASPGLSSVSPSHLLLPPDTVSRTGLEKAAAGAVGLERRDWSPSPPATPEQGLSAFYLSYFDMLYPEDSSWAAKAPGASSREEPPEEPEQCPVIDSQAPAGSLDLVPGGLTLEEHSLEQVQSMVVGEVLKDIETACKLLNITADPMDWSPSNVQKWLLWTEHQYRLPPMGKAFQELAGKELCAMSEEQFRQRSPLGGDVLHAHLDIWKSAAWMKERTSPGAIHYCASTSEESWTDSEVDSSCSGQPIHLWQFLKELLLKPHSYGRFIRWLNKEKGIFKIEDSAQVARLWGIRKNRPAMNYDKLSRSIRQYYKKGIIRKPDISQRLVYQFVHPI
How it was run: as §1

ETV7 = molecular target: T10, ETV7 (Homo sapiens, UniProt Q9Y603 1-341); details: protein: recombinant; tags: N-terminal GST; dsDNA, one strand shown
T10 sequence: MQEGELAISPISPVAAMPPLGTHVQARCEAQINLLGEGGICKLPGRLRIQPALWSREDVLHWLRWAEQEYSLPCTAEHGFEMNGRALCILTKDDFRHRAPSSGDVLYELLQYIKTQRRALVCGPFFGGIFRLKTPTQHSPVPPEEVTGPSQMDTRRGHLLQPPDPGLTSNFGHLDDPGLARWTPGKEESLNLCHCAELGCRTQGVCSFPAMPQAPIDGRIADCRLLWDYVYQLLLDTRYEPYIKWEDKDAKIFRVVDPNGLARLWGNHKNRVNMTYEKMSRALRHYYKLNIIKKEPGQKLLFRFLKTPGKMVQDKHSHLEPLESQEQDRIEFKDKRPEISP
How it was run: as §1

ELF5 = molecular target: T11, ELF5 (Homo sapiens, UniProt Q9UKW6-2 1-255); details: protein: recombinant; tags: N-terminal GST; dsDNA, one strand shown
T11 sequence: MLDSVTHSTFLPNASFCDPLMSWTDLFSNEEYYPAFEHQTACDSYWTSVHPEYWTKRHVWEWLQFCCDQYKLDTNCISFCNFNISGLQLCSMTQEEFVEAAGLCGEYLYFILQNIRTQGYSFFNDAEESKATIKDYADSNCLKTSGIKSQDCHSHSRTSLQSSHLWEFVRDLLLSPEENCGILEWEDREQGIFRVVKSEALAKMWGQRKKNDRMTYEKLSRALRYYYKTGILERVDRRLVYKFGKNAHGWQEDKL
How it was run: as §1

ETV3 = molecular target: T12, ETV3 (Homo sapiens, UniProt P41162-2 1-143); details: protein: recombinant; tags: N-terminal GST; dsDNA, one strand shown
T12 sequence: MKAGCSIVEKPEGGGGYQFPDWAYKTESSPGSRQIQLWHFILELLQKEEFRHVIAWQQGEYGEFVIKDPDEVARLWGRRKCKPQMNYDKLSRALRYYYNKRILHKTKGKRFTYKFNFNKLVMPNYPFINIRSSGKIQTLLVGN
How it was run: as §1

ETV6 = ETV6 (Homo sapiens, UniProt P41212 1-452); details: protein: recombinant; tags: N-terminal GST; dsDNA, one strand shown
How it was run: as §1

ETV1, sequence (P50549 whole entry): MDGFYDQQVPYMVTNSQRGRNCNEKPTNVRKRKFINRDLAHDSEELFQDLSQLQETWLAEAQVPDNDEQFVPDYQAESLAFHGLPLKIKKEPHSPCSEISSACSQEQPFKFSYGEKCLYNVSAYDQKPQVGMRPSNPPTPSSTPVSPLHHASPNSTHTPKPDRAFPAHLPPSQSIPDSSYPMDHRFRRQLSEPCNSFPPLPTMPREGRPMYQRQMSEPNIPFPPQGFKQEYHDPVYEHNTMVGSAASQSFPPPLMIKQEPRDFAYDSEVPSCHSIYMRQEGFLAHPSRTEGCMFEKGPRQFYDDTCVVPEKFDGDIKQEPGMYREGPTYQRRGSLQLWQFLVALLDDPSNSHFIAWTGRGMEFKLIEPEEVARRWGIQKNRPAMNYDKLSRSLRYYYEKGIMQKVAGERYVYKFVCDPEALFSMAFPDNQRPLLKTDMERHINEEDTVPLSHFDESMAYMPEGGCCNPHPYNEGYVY
CRX, sequence (O43186 whole entry): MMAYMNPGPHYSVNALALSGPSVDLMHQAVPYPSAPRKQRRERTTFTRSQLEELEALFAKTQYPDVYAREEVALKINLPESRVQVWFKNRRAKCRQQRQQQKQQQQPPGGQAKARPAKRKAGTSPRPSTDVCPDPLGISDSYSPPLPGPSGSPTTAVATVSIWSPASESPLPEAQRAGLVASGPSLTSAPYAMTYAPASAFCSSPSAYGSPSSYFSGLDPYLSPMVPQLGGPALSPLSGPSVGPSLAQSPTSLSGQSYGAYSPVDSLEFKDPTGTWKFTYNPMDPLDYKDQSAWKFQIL
ELF4, sequence (Q99607 whole entry): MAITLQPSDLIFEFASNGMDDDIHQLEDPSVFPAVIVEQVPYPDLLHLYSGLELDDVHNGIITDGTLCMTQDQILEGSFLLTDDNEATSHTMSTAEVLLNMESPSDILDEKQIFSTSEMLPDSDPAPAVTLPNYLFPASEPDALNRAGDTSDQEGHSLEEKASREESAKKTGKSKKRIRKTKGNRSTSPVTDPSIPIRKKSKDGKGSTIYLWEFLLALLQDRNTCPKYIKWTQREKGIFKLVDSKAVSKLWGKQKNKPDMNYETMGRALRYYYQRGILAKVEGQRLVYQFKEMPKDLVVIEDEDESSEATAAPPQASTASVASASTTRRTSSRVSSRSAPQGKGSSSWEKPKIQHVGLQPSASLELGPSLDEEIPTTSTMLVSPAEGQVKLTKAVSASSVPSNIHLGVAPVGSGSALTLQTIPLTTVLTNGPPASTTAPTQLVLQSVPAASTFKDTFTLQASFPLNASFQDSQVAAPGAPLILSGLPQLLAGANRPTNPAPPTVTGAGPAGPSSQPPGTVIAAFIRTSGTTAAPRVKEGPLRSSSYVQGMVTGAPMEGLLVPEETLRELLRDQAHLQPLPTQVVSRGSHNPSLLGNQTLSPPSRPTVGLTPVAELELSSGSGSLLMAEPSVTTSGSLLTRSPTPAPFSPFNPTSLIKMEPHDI
HSF1, sequence (Q00613 whole entry): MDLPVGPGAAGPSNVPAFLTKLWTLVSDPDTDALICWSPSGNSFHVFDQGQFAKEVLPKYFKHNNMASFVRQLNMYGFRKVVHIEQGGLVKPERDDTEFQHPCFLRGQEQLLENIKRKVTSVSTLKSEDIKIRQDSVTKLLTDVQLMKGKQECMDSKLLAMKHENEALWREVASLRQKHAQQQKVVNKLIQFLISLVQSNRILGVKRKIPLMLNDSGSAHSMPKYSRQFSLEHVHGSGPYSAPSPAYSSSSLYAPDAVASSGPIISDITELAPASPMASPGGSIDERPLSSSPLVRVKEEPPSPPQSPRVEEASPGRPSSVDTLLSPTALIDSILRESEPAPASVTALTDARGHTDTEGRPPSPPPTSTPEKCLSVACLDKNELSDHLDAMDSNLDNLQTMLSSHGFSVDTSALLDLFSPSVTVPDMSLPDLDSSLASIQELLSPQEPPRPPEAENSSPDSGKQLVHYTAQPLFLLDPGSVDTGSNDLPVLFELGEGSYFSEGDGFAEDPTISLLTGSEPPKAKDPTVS
ETV5, sequence (P41161 whole entry): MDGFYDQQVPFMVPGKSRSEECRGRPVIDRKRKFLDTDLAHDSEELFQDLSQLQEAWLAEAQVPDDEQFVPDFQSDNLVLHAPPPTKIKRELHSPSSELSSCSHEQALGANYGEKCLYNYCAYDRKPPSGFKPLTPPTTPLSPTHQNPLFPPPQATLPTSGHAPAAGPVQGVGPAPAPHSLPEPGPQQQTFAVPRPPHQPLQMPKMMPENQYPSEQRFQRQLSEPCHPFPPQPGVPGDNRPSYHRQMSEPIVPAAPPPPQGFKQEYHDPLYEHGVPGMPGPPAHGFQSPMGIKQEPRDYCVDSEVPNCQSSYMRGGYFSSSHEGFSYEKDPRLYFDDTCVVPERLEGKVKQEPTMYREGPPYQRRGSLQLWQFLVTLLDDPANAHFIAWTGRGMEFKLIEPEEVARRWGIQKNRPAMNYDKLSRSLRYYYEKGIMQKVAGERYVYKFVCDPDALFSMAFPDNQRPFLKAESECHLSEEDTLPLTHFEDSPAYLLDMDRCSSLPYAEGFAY
ETV6, sequence (P41212 whole entry): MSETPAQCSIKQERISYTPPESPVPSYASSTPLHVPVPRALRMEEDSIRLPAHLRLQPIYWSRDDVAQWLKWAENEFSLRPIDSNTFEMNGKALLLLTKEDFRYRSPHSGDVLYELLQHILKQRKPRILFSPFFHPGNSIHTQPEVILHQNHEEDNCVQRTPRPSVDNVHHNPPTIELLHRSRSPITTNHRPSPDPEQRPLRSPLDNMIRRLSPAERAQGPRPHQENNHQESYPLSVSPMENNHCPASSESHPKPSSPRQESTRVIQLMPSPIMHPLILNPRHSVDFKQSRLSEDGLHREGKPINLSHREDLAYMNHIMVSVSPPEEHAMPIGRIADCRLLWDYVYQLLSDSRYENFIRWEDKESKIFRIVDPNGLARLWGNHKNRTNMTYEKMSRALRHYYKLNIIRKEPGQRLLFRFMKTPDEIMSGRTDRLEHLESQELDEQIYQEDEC

## TTCTCT
FEV
  binding signal: 1.22 fold enrichment (6-mer frequency, TF over GST control)
ETV5
  binding signal: 1.24 fold enrichment (6-mer frequency, TF over GST control)
HSF1
  binding signal: 1.84 fold enrichment (6-mer frequency, TF over GST control)
SPIC
  binding signal: 1.16 fold enrichment (6-mer frequency, TF over GST control)
ELF4
  binding signal: 1.26 fold enrichment (6-mer frequency, TF over GST control)
ELK4
  binding signal: 1.33 fold enrichment (6-mer frequency, TF over GST control)
ETV2
  binding signal: 1.29 fold enrichment (6-mer frequency, TF over GST control)
ELF3
  binding signal: 1.37 fold enrichment (6-mer frequency, TF over GST control)
CRX
  binding signal: 1.49 fold enrichment (6-mer frequency, TF over GST control)
ETV1
  binding signal: 1.36 fold enrichment (6-mer frequency, TF over GST control)
ERF
  binding signal: 1.19 fold enrichment (6-mer frequency, TF over GST control)
ETV3L
  binding signal: 1.39 fold enrichment (6-mer frequency, TF over GST control)
ETS2
  binding signal: 1.23 fold enrichment (6-mer frequency, TF over GST control)
SPDEF
  binding signal: 1.31 fold enrichment (6-mer frequency, TF over GST control)
ETV7
  binding signal: 1.26 fold enrichment (6-mer frequency, TF over GST control)
ELF5
  binding signal: 1.35 fold enrichment (6-mer frequency, TF over GST control)
ETV3
  binding signal: 1.3 fold enrichment (6-mer frequency, TF over GST control)
ETV6
  binding signal: 1.24 fold enrichment (6-mer frequency, TF over GST control)
